Bioassay records: PubChem, National Center for Advancing Translational Sciences (NCATS)
GLP1R inv ag – acts as inverse agonist at human GLP-1 receptor. hit rate 1.6% among 410,000. HEK293 GLP-1R CRE-luciferase, luminescence, 24 h; GLP-1R form is constitutively active. Potency, µM (doses to about 38.3 µM), for the others: at the top dose activity change, negative = inhibition, hits mostly inhibitors. P43220; further: potency means the concentration at half of the fitted maximal effect; on the % scale 0 is the no-effect control and ±100 the full control effect; nearly all actives have a fitted effect of over 55% in size
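Readout was luciferase luminescence, measured 12 min after detection reagent at room temperature. Beforehand, GLP-1R reporter HEK293 cells had sat 12 h, then received compounds for 24 hr at 37 deg C.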
TRHR PAM – TRH receptor (human) allosteric enhancement; P34981; TRHR cells, fluo-8 calcium fluorescence, EC20 TRH enhancement; enhancement, % at 2 µM; hit rate 0.66% among 360,000; AID 493056; in the data active means enhancement above about 30%; further: 0% is about no effect
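TRHR-expressing cells loaded with fluo-8 calcium dye were read kinetically (ex 480/em 530) during compound addition, then stimulated with an EC20 of TRH (10 nM final). Enhancement of the Gq-mediated intracellular calcium response was scored.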
PTHR1 agonist – agonists of human PTHR1 parathyroid hormone receptor | Potency, µM (titrated, usually from 115 µM), inactives show at the top dose activation, usual class: activators | AID 743266 | hit rate 0.075% among 410,000 | HEK293 GP2 PTHR1 cells, GloSensor cAMP luminescence, 1 h | Q03431; further: potency means the concentration at half of the fitted maximal effect; nearly all actives have a fitted effect of over 55% in size
Target sequence (Q03431 whole entry, looked up): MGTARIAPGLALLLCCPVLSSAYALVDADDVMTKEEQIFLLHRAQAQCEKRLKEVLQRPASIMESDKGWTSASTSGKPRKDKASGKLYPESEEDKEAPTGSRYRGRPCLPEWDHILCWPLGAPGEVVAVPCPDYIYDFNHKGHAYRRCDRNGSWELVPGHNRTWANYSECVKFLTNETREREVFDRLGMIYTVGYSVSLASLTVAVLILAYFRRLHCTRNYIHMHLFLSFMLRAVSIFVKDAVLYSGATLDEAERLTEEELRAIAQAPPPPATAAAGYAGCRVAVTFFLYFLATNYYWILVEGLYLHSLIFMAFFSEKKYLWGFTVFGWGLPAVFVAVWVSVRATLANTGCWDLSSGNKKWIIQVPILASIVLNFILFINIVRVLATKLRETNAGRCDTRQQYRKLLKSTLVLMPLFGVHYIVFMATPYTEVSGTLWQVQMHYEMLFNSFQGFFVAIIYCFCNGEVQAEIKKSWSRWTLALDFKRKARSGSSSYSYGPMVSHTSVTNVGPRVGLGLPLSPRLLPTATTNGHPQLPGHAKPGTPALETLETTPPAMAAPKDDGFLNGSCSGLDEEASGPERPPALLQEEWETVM
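HEK-293-derived GP2 cells expressing PTHR1 and a GloSensor cAMP reporter, 3,000/well, plated overnight, given luciferin plus IBMX (each 0.5 mM as added) for 1 h at 37 °C, then compound for 1 h at 37 °C. Luminescence was read after 15 min at room temperature.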
GLP-1R agonist – GLP-1 receptor (human) agonism | HEK293 GLP-1R CRE-luciferase, luminescence, 4-6 h; cells express a hypersensitive GLP-1R form | Potency, µM (titrated, usually from 45.6 µM), inactives show at the top dose activation, hits mostly activators | hit rate 0.007% among 380,000 | AID 624172; further: potency means the concentration at half of the fitted maximal effect; % of control where 0% means no effect
TRHR ag – TRH receptor (human) agonism; P34981; TRHR cells, calcium flux fluo-8, FDSS agonist mode; activation, % at 2 µM; hit rate 0.18% among 360,000; AID 493084; in the data active means activation above about 30%; further: 0% is about no effect
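Agonist-mode FDSS calcium read (Ex 480/Em 530, 1 s cycles) in 1536-well TRHR cells with fluo-8 dye, after 10-cycle baseline and 23 nL compound addition; TRH at EC20 (10 nM final) added afterwards for the enhancer phase.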
HEK293 tox – cytotoxic in the GLP-1 receptor inverse agonist counter-screen; HEK293 cAMP-luciferase reporter cells, luminescence, 24 h; Potency, µM (doses to about 38.3 µM), for the others: at the highest dose activity change, negative = inhibition, hits mostly inhibitors; AID 624418; hit rate 0.13% among 410,000;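 further: loss of luciferase light is scored as toxicity; potency means the concentration at half of the fitted maximal effect; on the % scale 0 is the no-effect control and ±100 the full control effect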
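A 23 nL compound transfer followed 12 hours of cell culture at 37 deg C; exposure then lasted 24 hr. Luciferase assay detection reagent was dispensed and plates read for luminescence after a 12 min room-temperature wait.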
The depositor's hits bear a star; i = inactive; ? = inconclusive; / = no result given; [ ] = dose if it differs, or a comment. Shown are actives, neighbours in structure and some others; about 2.4% of the full set was active somewhere. Unless noted, the call rests on the fitted dose curve; in most records, active means well fitted curve in the direction sought with a large enough effect; inconclusive means small, poorly fitted or top-dose-only effect, or another doubt; inactive means no such curve, though single readings can be large; an effect the other way counts as inactive or inconclusive.

SMILES	GLP1R inv ag	TRHR PAM	PTHR1 agonist	GLP-1R agonist	TRHR ag	HEK293 tox
CN1/C(=C\C(=S)Nc2ccccc2)C(C)(C)c2ccccc21	11µM*	-5	-24%	12%	0	?
O=S(=O)(c1ccc(NC(=S)N2CCOCC2)cc1)N1CCCCC1	-23%	/	-26%	-5%	/	6%
O=C(NNC(=O)c1cccs1)c1cccc(F)c1	-11%	-2	-17%	0%	0	?
CCC(C)c1ccc(O)c(NC(=O)c2cccnc2)c1 (stereo not given)	5%	0	i	-3%	0	-12%
Cc1ccc2[nH]c3c(c2c1)CCCC3NCCO (stereo not given)	10µM*	3	-21%	-4%	2	-4%
Cc1ccccc1Cn1nc(C)c(NC(=O)c2noc3c2CC(C(C)(C)C)CC3)c1C (stereo not given)	10µM*	0	-18%[57.5 µM]	7%	1	-38%
Cc1ccccc1-c1nc(CN2CCC(C(=O)NCc3ccc(F)cc3)CC2)c(C)o1	?	44*	-3%	/	0	2%
Fc1cccc(NC(=S)NCc2ccccc2Cl)c1	10µM*	8	-21%	-1%	2	-92%
CN1/C(=C\P(=O)(N(C)C)N(C)C)C(C)(C)c2ccccc21	-8%	-4	i	-9%	2	?
N#C/C(=C(/O)CN1CCOCC1)c1nc2ccccc2s1	-18%	0	-18%	1%	1	3%
O=C(N/N=C/c1cc([N+](=O)[O-])ccc1N1CCCCCC1)c1ccccn1	-28%	-5	-4%	4%	-2	-16%
COc1ccc([N+](=O)[O-])cc1NC(=O)CSc1ncccn1	38%	0	i	8%	0	-18%
Cc1cnc(NC(=O)c2ccc(OCC3CCCO3)cc2)s1 (stereo not given)	5µM*	-5	-32%	-5%	1	2%
COCCNC(=O)c1onc(CSc2ccncc2)c1C(=O)NCCOC	-1%	2	-13%	-1%	0	-5%
CCOC(=O)C1=C(COC(=O)CCS(=O)(=O)c2ccc(C)cc2)NC(=O)NC1C (stereo not given)	-7%	16	22%	4%	0	6%
O=C(NC1CCN(C(=O)Nc2ccc(F)cc2)CC1)c1ccc(F)cc1	7%	39*	i	8%	-1	-16%
O=C(COc1ccc(Cl)cc1)NCCN1CCCCC1	-8%[7.66 µM]	-2	-14%	-1%	0	0%[7.66 µM]
CCCOc1cc(N(CC)CC)ccc1/C=C(/C#N)c1nc2ccc(C)cc2[nH]1	?	9	-8%	17%	32*	65%
COc1ccc(-c2c(-c3ccsc3)oc(=O)c3cc(OC)c(OC)cc23)cn1	-7%	/	i	4%	/	-23%
CN1CCC(N(C)S(=O)(=O)c2ccc(NC(=O)COc3cccc(Cl)c3)cc2)CC1	2.8µM*	-6	-3%	2%	2	-5%
CC(C)(C)c1cc(NC(=O)C2(C)CCN2C(=O)c2ccccc2CCc2ccccc2)no1 (stereo not given)	8.9µM*	/	-48%	0%	/	5%
Cc1c(C(=O)N2CCCCC2)oc2ccc(S(=O)(=O)N3CC(C)CC(C)C3)cc12 (stereo not given)	8.9µM*	-2	-84%[57.5 µM]	1%	0	-17%
O=S(=O)(c1ccccc1)N1CCC(O)(CSc2ccccc2)CC1	10µM*	0	-18%	14%	0	6%
CN1/C(=C\C(=O)CN2C(=O)NC3(CCCCCC3)C2=O)C(C)(C)c2ccccc21	?	8	-11%[57.5 µM]	1%	0	?
O=C(c1ccc2c(=O)n3c(nc2c1)CCCCC3)N1CCCCC1	-1%	-13	i	6%	0	-1%
SMILES	GLP1R inv ag	TRHR PAM	PTHR1 agonist	GLP-1R agonist	TRHR ag	HEK293 tox
O=C(CN(Cc1ccc(Cl)c(Cl)c1)S(=O)(=O)c1ccccc1)N/N=C\c1ccc2c(c1)OCO2	2.2µM*	2	i	-5%	0	-19%
COc1ccc(N2C(=O)CCC(C(=O)O)C2c2ccc(OC)c(OC)c2)cc1 (stereo not given)	0%	1	i	-3%	1	4%
CCc1ccc(NC(=O)Nc2ccc3c(c2)CCC3)cc1	2%	-3	i	-2%	0	-14%
CCOc1ccccc1N1CC(c2nc3ccccc3n2CCCCOc2cc(C)ccc2C)CC1=O (stereo not given)	-11%	-7	i	/	1	-1%
O=C(NCc1ccccc1)c1ccc(C2SCC(=O)N2Cc2ccccc2)cc1 (stereo not given)	10µM*	-4	-20%[57.5 µM]	-1%	0	-7%
O=C1c2ccccc2C(Nc2cccnc2)N1Cc1ccccc1 (stereo not given)	3%	2	-19%	-6%	0	2%
O=C(N/N=C/c1c(O)ccc2ccccc12)c1cccnc1	1%	8	-3%	1%	36*	85%
COc1ccc(CNC(=O)C/C(C)=N/NC(=O)COc2ccc(C)cc2Br)cc1	?	32*	-6%	17%	0	-22%
Cc1ccc(O)c(N=NC2=C(O)CC(C)(C)CC2=O)c1	?	7	-3%	-3%	1	13µM*
CCOc1cc(/C=N/N=C/c2ccc(O)c(OCC)c2)ccc1O	5%	-1	i	15%	0	-24%
O=C(Cn1cnc2c(nnn2Cc2ccc(Cl)cc2)c1=O)N1CCN(c2ccccc2)CC1	?	-2	-31%	4%	1	-7%
Cc1cc(C)c(S(=O)(=O)Nc2ccccc2C(=O)OCC(=O)NCc2ccccc2)c(C)c1	0%	-4	-12%	10%	1	11%
CCCCN(CCCNC(=O)CN1N=C(c2ccccc2)CCC1=O)c1ccccc1	10µM*	-3	i	/	-1	-1%
CC1CN(c2nc3ccccc3nc2SCC(=O)Nc2cccc(C(F)(F)F)c2)CC(C)O1 (stereo not given)	11µM*	/	-37%	-6%	/	?
CCOc1cc(-c2nc(-c3ccccc3)c(-c3cc([N+](=O)[O-])ccc3C)[nH]2)ccc1O	-29%	-21	-3%[57.5 µM]	-4%	0	-30%
O=S(=O)(c1cccs1)N1CCN(CC(O)COc2cc(Cl)ccc2Cl)CC1 (stereo not given)	7.9µM*	-9	-9%[57.5 µM]	1%	0	-28%
